The list is not random: actives were taken first. Their share in the collection is about 6.9%.
Giardia kill: Small Molecules that selectively kill Giardia lamblia: qHTS | Giardia lamblia trophozoite viability | activity change, % at 7.66 µM, hits read low | 0.15% of 340,000 active; in the data active = activity change below about -80%; inconclusive = between about -30% and that limit;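 also: parasites exposed to compound for two days anaerobically before the ATP read; % is scaled to controls: 0 for no effect and ±100 for the full control effect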
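Luminescence from cellular ATP indicates surviving trophozoites (100 cells/well) following 48 hrs anaerobic compound treatment at 37 deg C; signal develops 15-30 min at room temperature.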
Vif-A3F inh: qHTS for Inhibitors of Vif-A3F Interactions: qHTS. AID 602313, 2012. Potency, µM (doses to about 46.1 µM), for the others: at the highest dose activity, negative = active. HeLa A3F-eYFP + Vif (tagged APOBEC3F with the HIV-1 protein that degrades it), YFP fluorescence increase. 0.2% of 390,000 active; also: potency is read from the fitted curve at half-maximal effect; % of control where 0% means no effect; nearly all actives have a fitted effect of over 65% in size
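Fluorescence increase (Ex 488/Em 500-530) after overnight compound treatment at 37 deg C flags inhibition of Vif-driven A3F-eYFP loss in stable HeLa A3F-eYFP/Vif cells seeded overnight beforehand.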
MCF10A rerep: A quantitative high throughput screen for small molecules that induce DNA re-replication in MCF 10a normal breast cells. MCF 10A DNA re-replication, Hoechst nuclear intensity, 48 h. Potency, µM (titrated, usually from 46.1 µM), for inactives: at the highest dose activity, positive = re-replication, actives largely listed as activators. 2.9% of 350,000 active. AID 624296, 2012; also: potency is read from the fitted curve at half-maximal effect; % of control where 0% means no effect; nearly all actives have a fitted effect of over 50% in size
SW480 rereplic: A quantitative high throughput screen for small molecules that induce DNA re-replication in SW480 colon adenocarcinoma cells; 1.8% of 340,000 active; Potency, µM (titrated, usually from 46.1 µM), inactives show at the top dose re-replication activation, usual class: activators; SW480 DNA re-replication, Hoechst DNA content imaging, 48 h; AID 624297, 2012; also: potency is read from the fitted curve at half-maximal effect; % of control where 0% means no effect; nearly all actives have a fitted effect of over 55% in size
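SW480 cells exposed to compounds for 48 hr at 37 C, 5% CO2, then Hoechst-stained 40 min. Nuclear DNA content imaged by fluorescence scanning (405 nm excitation, 500-530 nm emission); re-replication scored as increased high-intensity nuclei.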
Vif-APOBEC3G blk: qHTS for Inhibitors of Vif-A3G Interactions: qHTS; DNA dC->dU-editing enzyme APOBEC-3G (Homo sapiens), Q9HC16; HeLa A3G-eYFP + Vif (tagged APOBEC3G with the HIV-1 protein that degrades it), YFP fluorescence, overnight; Potency, µM (series often up to 46.1 µM), for the others: top-dose activity, negative = active, actives largely listed as inhibitors; 0.076% of 410,000 active; AID 602310, 2012; also: potency is read from the fitted curve at half-maximal effect; % is scaled to controls: 0 for no effect and ±100 for the full control effect; nearly all actives have a fitted effect of over 60% in size
Target sequence (Q9HC16 whole entry, looked up): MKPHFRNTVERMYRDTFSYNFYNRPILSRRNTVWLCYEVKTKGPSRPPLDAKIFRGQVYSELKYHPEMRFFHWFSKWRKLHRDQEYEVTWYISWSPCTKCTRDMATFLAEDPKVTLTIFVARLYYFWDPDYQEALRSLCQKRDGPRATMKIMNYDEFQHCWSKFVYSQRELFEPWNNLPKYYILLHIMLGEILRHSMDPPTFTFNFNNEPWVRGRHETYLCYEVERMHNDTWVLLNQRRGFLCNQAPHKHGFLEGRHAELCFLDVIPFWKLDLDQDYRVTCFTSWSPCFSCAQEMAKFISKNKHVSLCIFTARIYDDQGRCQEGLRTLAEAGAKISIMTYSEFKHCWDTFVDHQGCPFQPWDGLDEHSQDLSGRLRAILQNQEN
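HeLa cells stably expressing Vif and C-terminally eYFP-tagged A3G, seeded overnight at 37 deg C, then exposed to compound by pintool overnight at 37 deg C. Rise in yellow fluorescence (Ex 488/Em 500-530, Acumen) marks blocked Vif-driven A3G degradation.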
IL1B secr inh: qHTS for Inhibitors of Inflammasome Signaling: IL-1-beta AlphaLISA Primary Screen; THP-1 LPS/ATP IL-1B secretion, AlphaLISA, 16 h; stronger effect = lower value; activity change, % at 57.5 µM; 4.7% of 360,000 active; AID 743279, 2014; in the data active = activity change below about -50%; inconclusive = mostly about -30% to -49%; also: % is scaled to controls: 0 for no effect and ±100 for the full control effect
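Secreted IL-1B measured by AlphaLISA bead assay after 16 h compound exposure of THP-1 cells; compounds (final up to 57.5 uM) added 1 h before LPS (250 ng/mL) and ATP (1.25 mM) stimulation; lower signal means less secretion.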
Numbers without * were called inactive; ? = inconclusive; . = no result shown; [ ] = dose if it differs, or a comment. Unless noted, calls follow the shape of the dose curve; as a rule, active = well fitted curve in the direction sought with a large enough effect; inconclusive = small, poorly fitted or top-dose-only effect, or another doubt; inactive = no such curve, though single readings can be large; an effect the other way counts as inactive or inconclusive.

SMILES | Giardia kill | Vif-A3F inh | MCF10A rerep | SW480 rereplic | Vif-APOBEC3G blk | IL1B secr inh
OC(CNCc1ccccc1)Cn1ccc2ccccc21 (centres undefined) | -10 | 1% | 20% | ? | 6% | -50*
CN(C)S(=O)(=O)c1ccc2c(c1)N(CC(=O)NCc1ccc(F)cc1)C(=O)CS2 | . | 4% | . | . | 2% | .
CC12CCC(=O)N1C(C(=O)OCC(=O)Nc1ccc(Cl)c(Cl)c1)CS2 (centres undefined) | -4 | -1% | 2% | 4% | -1% | -58*
Cc1c(C(=O)N2CCC(C)CC2)c(S(=O)(=O)N(Cc2ccccc2)C(C)(C)C)c(C)n1C | . | 0% | . | . | -2% | .
CCOC(=O)c1ccc(NC(=O)c2sc3nc(N4CCOCC4)c4c(c3c2N)CCCC4)cc1 | 3 | 5% | 2.1µM* | ? | -2% | 17
Cc1nc2c(c(SCC(=O)Nc3ccccc3C(F)(F)F)n1)CCC2 | . | -2% | . | . | -2% | .
COc1ccc(-c2nc3ccccn3c2NC2CCCCC2)cc1SC1CCCCC1 | 18 | ? | 12µM* | ? | -5% | -75*
CCCC(CCC)C(=O)NC1CC(=O)N(c2ccc3c(c2)OCCO3)C1 (centres undefined) | . | 0% | . | . | 0% | .
Cc1nc2ccccc2nc1N/N=C/c1ccc(O)cc1 | 0 | 2% | -2% | -6% | -4% | 5
CC(C)N1CCc2c(sc(NC(=O)c3ccc(S(=O)(=O)N4CCc5ccccc54)cc3)c2C(N)=O)C1 | -10 | 6.3µM* | ? | 3% | 20µM* | 19
COC(=O)c1cccc(NC(=O)CC2C(=O)NCCN2C(=O)Nc2cc(C)cc(C)c2)c1 (centres undefined) | -10 | 1% | 7% | 1% | 0% | -62*
Cc1cc(C)c2nc(N3C(=O)C(O)=C(C(=O)c4ccco4)C3c3ccco3)sc2c1 (centres undefined) | -3 | 3% | 18µM* | 16µM* | -1% | 26
Cc1ccc(S(=O)(=O)ON2C(=O)c3ccccc3C2=O)c(C)c1 | 1 | -8% | 13µM* | ? | ? | -78*
COC(=O)c1c(NC(=O)COc2ccc(Cl)cc2)sc2c1CC(C)(C)NC2(C)C | 28 | -26% | ? | ? | -1% | -97*
Cc1cccc(NC(=O)c2c(N)sc3c2CCC(C)C3)c1 (centres undefined) | . | 3% | . | . | 4% | .
COCCNCCCCOc1ccc(Br)cc1C | 17 | -11% | ? | ? | 0% | -29
Cc1ccc(-c2cc(-c3ccc(F)cc3)n[nH]2)c(O)c1 | -9 | -18% | ? | ? | -9% | -61*
O=[N+]([O-])c1ccc(/C=N/Nc2ncccc2[N+](=O)[O-])s1 | -93* | -17% | 12% | 2% | ? | -3
Cc1ccc(C(NC(=O)C2CCN(CCOc3ccc(Cl)cc3)CC2)c2ccccn2)cc1 (centres undefined) | . | . | . | . | -3% | -70*
Cc1cc(C)cc(NC2=C(c3ccccc3)C(=O)c3ccccc32)c1 | . | -3% | . | . | 3% | .
O=C(COC(=O)c1ccccc1[N+](=O)[O-])NCCCc1ccccc1 | 4 | 0% | 18µM* | -15% | 2% | 0
CCOC(=O)CCS(=O)(=O)c1ccc(-c2ccc(S(=O)(=O)CCC(=O)OCC)cc2)cc1 | -13 | 0% | -6% | -5% | -7% | -99*
O=C(NCCN1C(=O)S/C(=C\c2ccc(Cl)c([N+](=O)[O-])c2)C1=O)C1=COCCO1 | 2 | 5% | 3.7µM* | -644% | -23% | -103*
Cc1c(Cl)ccc(S(=O)(=O)NCCCn2ccnc2)c1Cl | -3 | -3% | ? | ? | 0% | 15
Clc1ccc(CCNC(c2cccc(Cl)c2)c2nnc(-c3ccccc3)o2)cc1 (centres undefined) | . | -15% | . | . | 0% | .
SMILES | Giardia kill | Vif-A3F inh | MCF10A rerep | SW480 rereplic | Vif-APOBEC3G blk | IL1B secr inh
Cc1ccc(CNC(=O)Cc2ccc(Br)cc2)cc1 | 11 | -20% | 6.5µM* | ? | ? | 31
CCOC(=O)c1cnc(SCc2nc(N)nc(Nc3ccc(F)cc3)n2)nc1N | 12 | -20% | 3.7µM* | ? | -16% | -12
O=C(Cn1sc2ccccc2c1=O)Nc1ccc(Br)cc1 | . | ? | . | . | 4% | -98*
Cc1nc2c(-c3ccc(F)cc3)c(C)nn2c(C)c1CCC(=O)N1CCC(Cc2ccccc2)CC1 | -21 | 3% | 21µM* | 1% | 1% | -11
O=C(CSc1nnc(-c2ccco2)o1)N1c2ccccc2CCc2ccccc21 | 1 | -11% | -7% | -8% | -1% | -62*
O=C(NC1CC(=O)N(c2ccc(F)cc2)C1)C1CC1 (centres undefined) | . | 0% | . | . | 2% | .
CCOP(=O)(OCC)C(NC(C)=O)C(=O)c1ccccc1 (centres undefined) | ? | -4% | 32% | 0% | 1% | -22
O=C(O)COc1ccc(/C=C/C(=O)c2ccc3ccccc3c2)cc1 | -7 | -4% | 18µM* | 15% | -12% | -99*
COc1ccc(C(=O)Nc2nc3n(n2)C(c2ccc(Cl)cc2)C=C(c2ccccc2)N3)cc1OC (centres undefined) | . | -2% | . | . | -19% | .
Cn1c(SCc2cccc([N+](=O)[O-])c2)nc2ccccc2c1=O | 0 | 1% | ? | 11% | -13% | -6
Clc1ccc(NCc2cccnc2)c(Cl)c1 | -9 | 11% | -14% | -1% | -7% | -59*
COc1ccc(CCNC(=O)CCn2c(=O)c3ccccc3n(Cc3cc(C)ccc3C)c2=O)cc1OC | . | -5% | . | . | 1% | .
COc1ccc(CC(N)c2csc(Nc3cc(NCCCO)ncn3)n2)cc1 (centres undefined) | . | . | . | . | -4% | -57*
CCc1ccc2nc(N(Cc3cccnc3)C(C)=O)sc2c1 | . | 1% | . | . | 12% | .
CCOc1ccc2nc(N(CCCN(C)C)C(=O)c3ccc(S(=O)(=O)N4CCCC4)cc3)sc2c1 | -19 | -10% | -6% | 3% | 1% | 0

Screens deposited in PubChem BioAssay by National Center for Advancing Translational Sciences (NCATS).
